22 compounds from PubChem BioAssay can be followed below.

Results filed as inconclusive are left out. Activity calls are given as the source filed them. Unless noted, the limit is not given here; nearly all actives have AC50 up to about 26 µM.

Test [1] can be described thus: growth inhibition of DIPG glioma cells, dose response, cell-based, SU-DIPG-XVII, MIPE5.0, CellTiter-Glo, qHTS (AID 1347060).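 As to AC50: cells exposed to compound for 48 hours before viability readout.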 Particulars: SU-DIPG-XVII viability, CellTiter-Glo ATP luminescence.
The nature of test [2]: growth inhibition of DIPG glioma cells, dose response, cell-based, SU-DIPG-XIII, MIPE5.0, CellTiter-Glo, qHTS (AID 1347064; cut-off not given, nearly all actives have AC50 up to about 23 µM;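 as to AC50: cells exposed to compound for 48 hours before the viability read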). To be noted: SU-DIPG-XIII viability, CellTiter-Glo ATP luminescence. A general note: Cellular ATP, detected with luciferase, serves as a proxy for viable cell number.
Test [3] can be described thus: viability loss in pontine glioma line – cell-based, SU-DIPG-XXV, MIPE5.0, CellTiter-Glo, qHTS, dose response (AID 1347065).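 Also: cells exposed to compound for 48 hours before ATP readout.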 To be noted: CellTiter-Glo ATP luminescence.
Test [4] is described as follows: JHH-DIPG-1 glioma cell viability, MIPE5.0 library, CellTiter-Glo luminescence, qHTS (AID 1347067).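 Also: cells exposed to compound for 48 hours before readout.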 To be noted: JHH-DIPG-1 glioma viability, CellTiter-Glo ATP luminescence.
Test [5] can be described thus: SU-DIPG-XXV glioma cell viability, MIPE5.0 library, qHTS (AID 1347068; cut-off not given, nearly all actives have IC50 up to about 30 µM;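 as to IC50: cells exposed to compound for 48 hours before viability readout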). (Quantitative high-throughput screening tests each substance at several concentrations.)

Take `CCC(=O)N1CCOc2c(cc(-c3cc(OC)cc(OC)c3)cc2C(=O)N[C@H]2CCCN(C)C2)C1`: the result in test [1], in test [2], in test [3], in test [4] and in test [5] was inactive.
For the compound `Cc1c[nH]c2nc(Nc3ccc(N4CCN(C)CC4)c(F)c3)nc(-c3cccc(CC#N)c3)c12`, the AC50 (usually the midpoint of the concentration-response curve, whichever way the signal moves) in test [1] was 2.35 µM (active); in test [2], 4.17 µM (active); in test [3], 4.17 µM (active); in test [4], 3.72 µM (active). Besides, in test [5], the IC50 (as a rule, the concentration needed to halve the response being measured) was 3.32 µM (active).
Take `CN1CCN(c2ccc3nc(-c4cc(C(C)(C)C)c(OCCCC(=O)NCCCN=[N+]=[N-])c(C(C)(C)C)c4)[nH]c3c2)CC1`: the AC50 was 10.5 µM (active) in test [1], 13.2 µM (active) in test [2], 7.42 µM (active) in test [3] and 11.8 µM (active) in test [4]. Further, the IC50 in test [5] was 9.34 µM (active).
For `C=CC(=O)Nc1cccc(Oc2nc(Nc3ccc(N4CCN(C)CC4)c(F)c3)nc3[nH]ccc23)c1` the same measures were 2.63 µM (active), 5.25 µM (active), 1.86 µM (active), 9.34 µM (active) and 0.833 µM (active).
For `CN1CCN(c2ccc(Nc3ncc4cc(C#N)c(=O)n(C5CCCC5)c4n3)cc2)CC1` the same measures were 3.72 µM (active), 8.33 µM (active), 5.25 µM (active), 10.5 µM (active) and 4.17 µM (active).
For `CN(C)C/C=C/C(=O)Nc1cccc(C(=O)Nc2cccc(Nc3ncc(Cl)c(-c4c[nH]c5ccccc45)n3)c2)c1` the same measures were 0.417 µM (active), 0.332 µM (active), 0.263 µM (active), 0.468 µM (active) and 0.417 µM (active).
`CN1CCN(c2ccc(C(=O)Nc3n[nH]c4ccc(Cc5cc(F)cc(F)c5)cc34)c(NC3CCOCC3)c2)CC1`: the AC50 in test [1] was 2.09 µM (active); in test [2], 4.17 µM (active); in test [3] it was 2.35 µM (active); in test [4] it was 3.32 µM (active). For the same compound, the concentration for half-maximal inhibition (IC50) in test [5] was 5.25 µM (active).
Consider `Cc1cccc(Oc2cnc(=O)[nH]c2)c1`, for which the call in test [1], in test [2], in test [3], in test [4] and in test [5] was inactive.
Consider `COc1ccc(C(=O)N2CCN(c3ccc4c(c3)CCC(=O)N4)CC2)cc1OC`, for which the compound was called inactive in test [1], in test [2], in test [3], in test [4] and in test [5].
For `CN[C@@H](C)C(=O)N[C@H](C(=O)N1CCC[C@H]1C(=O)Nc1sc(-c2ncco2)nc1-c1ccccc1)C1CCCCC1`, the result in test [1], in test [2], in test [3], in test [4] and in test [5] was inactive.
`O=C(Nc1cnn2ccc(N3CCC[C@@H]3c3cc(F)ccc3F)nc12)N1CC[C@H](O)C1`: the compound was called inactive in test [1], in test [2], in test [3], in test [4] and in test [5].
Regarding `CN[C@@H]1[C@@H](O)[C@@H](O[C@@H]2[C@@H](O)[C@H](O[C@H]3O[C@H](CN)[C@@H](O)[C@H](O)[C@H]3O)[C@@H](N)C[C@H]2NC(=O)C(O)CN)OC[C@]1(C)O` (stereo not given in full), the call in test [1], in test [2], in test [3], in test [4] and in test [5] was inactive.
Take `C[C@@H]1CC(=O)Nc2cccc(-c3cnn(C(C)(C)C)c3)c2N1`: the result in test [1], in test [2], in test [3], in test [4] and in test [5] was inactive.
As to `COc1cc2c(cc1OCCCN1CCCC1)N=C(N)C21CCC1`, the compound was called inactive in test [1], in test [2], in test [3], in test [4] and in test [5].
On to `C[C@@H]1CCN(C(=O)N2CCCC2)C[C@@H]1N(C)c1ncnc2[nH]ccc12`, for which the compound was called inactive in test [1], in test [2], in test [3], in test [4] and in test [5].
On to `CC(C)(C)C(=O)CN1C(=O)[C@H](NC(=O)Nc2cccc(C(=O)O)c2)CN(C2CCCCC2)c2ccccc21`, for which the compound was classed as inactive in test [1], in test [2], in test [3], in test [4] and in test [5].
Regarding `Fc1cccc(-n2cnc3c(NCc4nc5c(F)c(F)ccc5[nH]4)nc(N4CCOCC4)nc32)c1`, the AC50 in test [1] was 0.166 µM (active); in test [2], 0.295 µM (active); in test [3], 0.332 µM (active); in test [4] it was 0.209 µM (active). Besides, the IC50 in test [5] was 0.525 µM (active).
For `CNC(=O)c1ccc(Nc2ncc(C(F)(F)F)c(NCc3nccnc3N(C)S(C)(=O)=O)n2)cc1` the same measures were 4.68 µM (active), 5.25 µM (active), 3.72 µM (active), 4.68 µM (active) and 2.35 µM (active).
In the same order, the values of `Cc1ncsc1-c1ccc([C@H](C)NC(=O)[C@@H]2C[C@@H](O)CN2C(=O)[C@@H](NC(=O)COCCCOCCNC(=O)C[C@@H]2N=C(c3ccc(Cl)cc3)c3c(sc(C)c3C)-n3c(C)nnc32)C(C)(C)C)cc1` are 0.132 µM (active), 0.209 µM (active), 0.0742 µM (active), 0.0525 µM (active) and 0.332 µM (active).
With `Cn1ncc(Cl)c1-c1cc(C(=O)N[C@H](CN)Cc2ccc(F)c(F)c2)sc1Cl`, the AC50 was 18.6 µM (active) in test [1], 2.35 µM (active) in test [2], 1.32 µM (active) in test [3] and 16.6 µM (active) in test [4]. Besides, the IC50 in test [5] is 16.6 µM (active).
As to `CCCC(CCC)C(=O)Nc1ccn([C@@H]2O[C@H](CO)[C@@H](O)C2(F)F)c(=O)n1`, the AC50 in test [1] was 4.68 µM (active). The compound was classed as inactive in test [2], in test [3], in test [4] and in test [5].
With `C[C@H]1CN(C[C@H](Cc2ccccc2)C(=O)NCC(=O)O)CC[C@@]1(C)c1cccc(O)c1`, the result in test [1], in test [2], in test [3], in test [4] and in test [5] was inactive.
